Sampled rows, rich in hits. Any-hit rate of the full collection: about 1.7%.
IDH1 R132H inh – qHTS for Inhibitors of mutant isocitrate dehydrogenase 1 (IDH1): qHTS. Isocitrate dehydrogenase [NADP] cytoplasmic (Homo sapiens), O75874. IDH1-R132H enzyme, NADPH consumption, diaphorase/resazurin fluorescence. Potency, µM (top dose mostly 76.6 µM), usual class: inhibitors. hit rate 0.093% among 390,000. AID 602179, 2012; further: nearly all actives have a fitted effect of over 65% in size
Target sequence (O75874 whole entry R132H, stated change not applied): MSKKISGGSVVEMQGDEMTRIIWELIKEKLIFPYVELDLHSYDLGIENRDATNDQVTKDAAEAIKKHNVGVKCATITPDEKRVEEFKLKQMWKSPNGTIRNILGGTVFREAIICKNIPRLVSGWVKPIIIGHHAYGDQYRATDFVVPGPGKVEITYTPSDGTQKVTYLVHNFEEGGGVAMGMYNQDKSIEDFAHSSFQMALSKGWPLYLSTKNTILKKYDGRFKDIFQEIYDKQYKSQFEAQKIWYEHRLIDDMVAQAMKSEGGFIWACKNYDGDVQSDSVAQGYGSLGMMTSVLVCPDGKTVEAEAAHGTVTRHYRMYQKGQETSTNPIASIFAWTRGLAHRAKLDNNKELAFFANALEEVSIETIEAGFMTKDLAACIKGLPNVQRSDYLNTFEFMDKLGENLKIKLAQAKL
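IDH1-R132H (0.5 ug/mL) preincubated 30 min with compound, then NADPH (0.016 mM) and alpha-KG (2 mM) added; 80 min at RT, pH 7.5. Remaining NADPH coupled via diaphorase/resazurin to fluorescence (540/590 nm); concentration-response curves normalized to no-enzyme control.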
GLP1R inv ag – qHTS of GLP-1 Receptor Inverse Agonists (Inhibition Mode); Glucagon-like peptide 1 receptor (Homo sapiens), P43220; HEK293 GLP-1R CRE-luciferase, luminescence, 24 h; GLP-1R form is constitutively active; Potency, µM (top dose mostly 38.3 µM), actives largely listed as inhibitors; hit rate 1.6% among 410,000; further: nearly all actives have a fitted effect of over 55% in size
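Seeding at 200 cells/uL, 12 h culture, 24 hr compound treatment, then luciferase reagent and a luminescence read; cells are HEK293 stably expressing a constitutively active GLP-1R plus cAMP-responsive luciferase.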
HEK293 tox – qHTS of GLP-1 Receptor Inverse Agonists: Cytotox Screen; HEK293 cAMP-luciferase reporter cells, luminescence, 24 h; Potency, µM (series often up to 38.3 µM), most hits filed as inhibitors; hit rate 0.13% among 410,000; AID 624418, 2012;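 further: loss of luciferase light is scored as toxicity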
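Step one: seed cells (200 cells/uL, DMEM with 10% Nu serum, 1% pen-strep). Step two: 12-hour incubation at 37 deg C. Step three: pin 23 nL compound, incubate 24 hr. Step four: add luciferase reagent, read luminescence 12 min later.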
LDHA block – qHTS assay for inhibitors of human lactate dehydrogenase | purified LDHA, NADH/diaphorase-resazurin fluorescence; hits give low values | activity change, % (values are at about 110 or 230 µM) | hit rate 0.15% among 480,000 | AID 1347041, 2019; in the data active means activity change below about -30%; inconclusive means mostly about -25% to -30%
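Remaining NADH was detected by diaphorase (0.133 mg/mL) converting 37 µM resazurin to fluorescent resorufin, read at 0 and 20 minutes. The preceding 5-minute room-temperature reaction used 2 nM LDHA, 0.2 mM sodium pyruvate and 0.06 mM NADH at pH 7.4.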
GLP-1R agonist – qHTS of GLP-1 Receptor Agonists. AID 624172, 2012. hit rate 0.007% among 380,000. HEK293 GLP-1R CRE-luciferase, luminescence, 4-6 h; cells express a hypersensitive GLP-1R form. Potency, µM (highest dose often 45.6 µM), hits mostly activators. Glucagon-like peptide 1 receptor (Homo sapiens), P43220
PTHR1 ag – qHTS for PTHR1 Agonists: Primary Screen. hit rate 0.075% among 410,000. AID 743266, 2014. HEK293 GP2 PTHR1 cells, GloSensor cAMP luminescence, 1 h. Parathyroid hormone/parathyroid hormone-related peptide receptor (Homo sapiens), Q03431. Potency, µM (doses to about 115 µM), actives largely listed as activators; further: nearly all actives have a fitted effect of over 55% in size
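HEK-293-derived GP2 cells expressing PTHR1 and a GloSensor cAMP reporter, 3,000/well, plated overnight, given luciferin plus IBMX (each 0.5 mM as added) for 1 h at 37 °C, then compound for 1 h at 37 °C. Luminescence was read after 15 min at room temperature.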
A number is an active result; . = inactive; ? = inconclusive; / = no result given. Unless noted, the call rests on the fitted dose curve; in most records, active means well fitted curve in the direction sought with a large enough effect; inconclusive means small, poorly fitted or top-dose-only effect, or another doubt; inactive means no such curve, though single readings can be large; an effect the other way counts as inactive or inconclusive.

SMILES	IDH1 R132H inh	GLP1R inv ag	HEK293 tox	LDHA block	GLP-1R agonist	PTHR1 ag
C=CCNC(=S)N/N=C/c1cccnc1	/	/	/	.	/	/
O=C(NC(Cc1c[nH]c2ccccc12)C(=O)O)c1ccccc1F (stereo unspecified)	/	/	/	.	/	/
COc1ccc(CNC(=S)NC(C)CCc2ccccc2)cc1 (stereo unspecified)	.	10µM	?	.	.	.
COc1ccc(C2CC(=O)C(C)C(c3ccc(OC)cc3)N2)cc1 (stereo unspecified)	/	/	/	.	/	/
Cc1cc(OC(C)C(=O)N(Cc2ccco2)Cc2ccco2)cc(C)c1Cl (stereo unspecified)	.	10µM	.	.	/	.
Cc1ccc(SCCC(=O)OCc2cc(C#N)ccc2F)cc1	/	/	/	.	/	/
OCc1ccc(O)c2ncccc12	.	10µM	?	.	.	.
Cc1ccccc1Nc1nc(NCc2ccco2)c2ccccc2n1	.	4µM	?	.	.	.
Cc1ccc(-c2nnn(CC(O)COc3cc(C)ccc3C)n2)cc1 (stereo unspecified)	/	/	/	.	/	/
Cn1ccnc1C(=O)c1cc(SCC(=O)NC2CC2)nc2ccccc12	.	.	.	.	.	.
COc1cccc(CNC(=O)c2oc3c(c2C)-c2nn(Cc4cccc(Cl)c4)cc2CC3)c1	.	11.2µM	.	.	/	.
O=C(CCl)N(C1CCCC1)C1CCS(=O)(=O)C1 (stereo unspecified)	.	4.47µM	.	.	.	.
C/C(=N/n1cnnc1)c1cccnc1	.	.	.	.	.	16µM
Cc1ccc(OCC(=O)N2CC3(C)CC2CC(C)(C)C3)cc1 (stereo unspecified)	.	10µM	.	.	.	.
CCCCCc1ccc(OCCCC[n+]2ccc(C)cc2)c(CCCCC)c1	.	?	?	.	.	.
CNc1nc(Nc2ccc(C)c(Cl)c2)c2cnn(C)c2n1	29µM	?	.	.	.	?
O=C(O)/C=C/c1cnc2ccccc2n1	.	.	.	.	.	.
CCCn1cc(S(=O)(=O)c2cc(C)ccc2C)c(=O)c2cc(F)c(N3CCN(CC)CC3)cc21	.	.	.	.	/	.
O=C(CCCN1C(=O)NC2(CCCC2)C1=O)Nc1ccc(F)cc1	.	.	.	.	.	.
O=C(/C=C/c1cnc2ccccc2n1)NC12CC3CC(CC(C3)C1)C2	.	2.5µM	.	.	.	.
COc1ccc(/C=N/NC(=O)c2cccnc2)cc1CN1CCc2cc(OC)c(OC)cc2C1C (stereo unspecified)	.	.	.	.	.	.
O=C(O)c1cc2cccc(Cl)c2[nH]1	/	/	/	.	/	/
CCN1C(=O)C2(c3ccccc31)N1CC3(C)CN2CC(CC)(C1)C3=O (stereo unspecified)	/	/	/	.	/	/
CCCCCC(=O)N1C[C@@H](n2cc(-c3ccc(F)cc3)nn2)[C@H](O)C[C@@H]1c1ccc(C)cc1	.	?	.	-34	.	.
O=C(NCCc1cnc(-c2ccccc2)[nH]1)c1ccc(Br)cc1	/	/	/	.	/	/
Cc1c(C(=O)NCCSCc2cccc(C(F)(F)F)c2)cnn1-c1ccc(Cl)cc1	.	5.01µM	.	.	.	.

Source: PubChem (National Center for Advancing Translational Sciences (NCATS))
